Measured values from the supplement of paper PMC11577813, “Eurasian spruce bark beetle detects lanierone using a highly expressed specialist odorant receptor, present in several functional sensillum types” (BMC Biology, 2024).
± gives the standard deviation of the averaged measurements.

Experiments:
[1] = tested on: (+)-isopinocamphone A-neuron OSN class; experiment: net action potential response of A-neuron (blank-subtracted) (spikes/s (Hz)); higher = stronger excitation; conditions: 10 µg on filter paper; neuron: A neuron (large spike amplitude)
How it was run: (§1)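 A humidified, charcoal-filtered airstream of 1.8 L/min passed over one fixed antenna of a live lab-reared adult Ips typographus during single sensillum recording with tungsten electrodes. Stimuli were 0.5 s pulses at 0.3 L/min from a pipette holding filter paper with 10 μg of compound in paraffin oil. Firing of the large-amplitude A-neuron or small-amplitude B-neuron was taken as a spike rate after pre-stimulus subtraction in AutoSpike, conversion to spikes/s, blank subtraction and averaging across sensilla. The windows were 0.5 s long, with 1–4 sensilla.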

[2] = tested on: (+)-trans-4-thujanol A-neuron OSN class; experiment: as above; conditions: 10 µg on filter paper; neuron: A neuron (large spike amplitude)
How it was run: as §1

[3] = tested on: (5S,7S)-trans-conophthorin A-neuron OSN class; experiment: as above; conditions: 10 µg on filter paper; neuron: A neuron (large spike amplitude)
How it was run: as §1

[4] = tested on: myrcene A-neuron OSN class; experiment: as above; conditions: 10 µg on filter paper; neuron: A neuron (large spike amplitude)
How it was run: as §1

[5] = tested on: p-cymene A-neuron OSN class; experiment: as above; conditions: 10 µg on filter paper; neuron: A neuron (large spike amplitude)
How it was run: as §1

[6] = tested on: lanierone-responsive B-neuron OSN class (ItypOR36); experiment: net action potential response of lanierone B-neuron (blank-subtracted) (spikes/s (Hz)); higher = stronger excitation; conditions: 10 µg on filter paper, neuron: B neuron (small spike amplitude)
How it was run: as §1

[7] = tested on: ipsdienol A-neuron OSN class; experiment: net action potential response of A-neuron (blank-subtracted) (spikes/s (Hz)); higher = stronger excitation; conditions: 10 µg on filter paper; neuron: A neuron (large spike amplitude)
How it was run: as §1

[8] = co-localized A-neuron class: (4S)-cis-verbenol
[9] = co-localized A-neuron class: (5S,7S)-trans-conophthorin
[10] = co-localized A-neuron class: (+)-isopinocamphone
[11] = co-localized A-neuron class: (+)-trans-4-thujanol
[12] = co-localized A-neuron class: ipsdienol
[13] = co-localized A-neuron class: myrcene
[14] = co-localized A-neuron class: p-cymene

## CC/C=C\CCO
[1]
  net action potential response: 10.7 ± 27
[2]
  net action potential response: 74.5 ± 42
[3]
  net action potential response: -2 ± 4
[4]
  net action potential response: 6
[5]
  net action potential response: 0 ± 4
[6]; [8]
  net action potential response: 2.67 ± 6.4
[6]; [9]
  net action potential response: -4 ± 6
[6]; [10]
  net action potential response: -4 ± 2
[6]; [11]
  net action potential response: -4.5 ± 3.4
[6]; [12]
  net action potential response: -5.33 ± 5.8
[6]; [13]
  net action potential response: -6
[6]; [14]
  net action potential response: 0

## CCCCCCO [1-Hexanol]
[1]
  net action potential response: 18.7 ± 22
[2]
  net action potential response: 7 ± 5
[3]
  net action potential response: 6 ± 18
[4]
  net action potential response: 4
[5]
  net action potential response: 5.33 ± 1.1
[6]; [8]
  net action potential response: -0.667 ± 3.1
[6]; [9]
  net action potential response: 0.5 ± 3.4
[6]; [10]
  net action potential response: -1.33 ± 1.1
[6]; [11]
  net action potential response: 0 ± 1.6
[6]; [12]
  net action potential response: 2 ± 2
[6]; [13]
  net action potential response: -6
[6]; [14]
  net action potential response: -2.67 ± 6.1

## CCC/C=C\CO
[1]
  net action potential response: 18 ± 19
[2]
  net action potential response: 25.5 ± 12
[3]
  net action potential response: -2 ± 6
[7]
  net action potential response: 0.667 ± 3.1
[4]
  net action potential response: 2
[5]
  net action potential response: 0
[6]; [8]
  net action potential response: 2 ± 11
[6]; [9]
  net action potential response: 2 ± 5.3
[6]; [10]
  net action potential response: -7.33 ± 4.6
[6]; [11]
  net action potential response: 2 ± 3.6
[6]; [12]
  net action potential response: 0.667 ± 3.1
[6]; [13]
  net action potential response: 6
[6]; [14]
  net action potential response: 2.67 ± 4.2

## CC1=CC(C)(C)C=C(O)C1=O [Lanierone]
[1]
  net action potential response: 46.7 ± 9.2
[2]
  net action potential response: -1.5 ± 1.9
[3]
  net action potential response: -1.5 ± 7
[4]
  net action potential response: 0
[5]
  net action potential response: 1.33 ± 1.1
[6]; [8]
  net action potential response: 135 ± 24
[6]; [9]
  net action potential response: 141 ± 31
[6]; [10]
  net action potential response: 160 ± 24
[6]; [11]
  net action potential response: 155 ± 24
[6]; [12]
  net action potential response: 121 ± 13
[6]; [13]
  net action potential response: 144
[6]; [14]
  net action potential response: 151 ± 12

## C=CC(=C)CC(O)C=C(C)C (racemic) [(±)-Ipsdienol]
[1]
  net action potential response: -4.67 ± 1.1
[2]
  net action potential response: -1.5 ± 1.9
[3]
  net action potential response: -2.5 ± 1.9
[4]
  net action potential response: 40
[5]
  net action potential response: -1.33 ± 4.2
[6]; [8]
  net action potential response: 2.67 ± 15
[6]; [9]
  net action potential response: -0.5 ± 3.4
[6]; [10]
  net action potential response: -2.67 ± 4.2
[6]; [11]
  net action potential response: 0 ± 1.6
[6]; [12]
  net action potential response: -4.67 ± 10
[6]; [13]
  net action potential response: -4
[6]; [14]
  net action potential response: -0.667 ± 1.1

## CC(C)CCO [3-Methyl-1-butanol]
[1]
  net action potential response: 2 ± 2
[2]
  net action potential response: 11 ± 11
[3]
  net action potential response: 3.33 ± 3.1
[4]
  net action potential response: -2
[5]
  net action potential response: 7.33 ± 6.1
[6]; [8]
  net action potential response: 3.33 ± 2.3
[6]; [9]
  net action potential response: 0.667 ± 6.1
[6]; [10]
  net action potential response: 1.33 ± 11
[6]; [11]
  net action potential response: -4 ± 2.3
[6]; [12]
  net action potential response: -4.67 ± 6.4
[6]; [13]
  net action potential response: -6
[6]; [14]
  net action potential response: -0.667 ± 2.3

## CCC(C)CO (racemic) [(±)-2-Methyl-1-butanol]
[1]
  net action potential response: 0 ± 2
[2]
  net action potential response: 2.5 ± 6.8
[3]
  net action potential response: 5 ± 1.1
[7]
  net action potential response: 3.33 ± 1.1
[4]
  net action potential response: 4
[5]
  net action potential response: 8 ± 4
[6]; [8]
  net action potential response: 0 ± 3.5
[6]; [9]
  net action potential response: 2 ± 3.3
[6]; [10]
  net action potential response: -2 ± 2
[6]; [11]
  net action potential response: 3.5 ± 3
[6]; [12]
  net action potential response: -1.33 ± 5
[6]; [13]
  net action potential response: -4
[6]; [14]
  net action potential response: -2 ± 4

## CC1=C[C@@H](O)[C@H]2C[C@@H]1C2(C)C [(-)-trans-Verbenol]
[1]
  net action potential response: 0.667 ± 10
[2]
  net action potential response: 5.5 ± 5.7
[3]
  net action potential response: 13 ± 20
[4]
  net action potential response: 6
[5]
  net action potential response: 2 ± 2
[6]; [8]
  net action potential response: -1.33 ± 9
[6]; [9]
  net action potential response: -3.5 ± 6
[6]; [10]
  net action potential response: 1.33 ± 2.3
[6]; [11]
  net action potential response: -2 ± 2.8
[6]; [12]
  net action potential response: 2 ± 4
[6]; [13]
  net action potential response: -4
[6]; [14]
  net action potential response: -2 ± 9.2

## COc1ccccc1 [Anisole]
[1]
  net action potential response: 2 ± 5.3
[2]
  net action potential response: 1 ± 4.2
[3]
  net action potential response: 1.33 ± 4.2
[4]
  net action potential response: -2
[5]
  net action potential response: 10.7 ± 5.8
[6]; [8]
  net action potential response: -1.33 ± 8.3
[6]; [9]
  net action potential response: 0 ± 6
[6]; [10]
  net action potential response: -2.67 ± 2.3
[6]; [11]
  net action potential response: -2.5 ± 4.1
[6]; [12]
  net action potential response: 2.67 ± 4.6
[6]; [13]
  net action potential response: 2
[6]; [14]
  net action potential response: -3 ± 1.4

## C=C1[C@@H]2CC[C@@H](C2)C1(C)C (racemic) [(±)-Camphene]
[1]
  net action potential response: -2 ± 2
[2]
  net action potential response: 1.5 ± 1
[3]
  net action potential response: -2.67 ± 3.1
[4]
  net action potential response: 0
[5]
  net action potential response: -3 ± 1.4
[6]; [8]
  net action potential response: -3.33 ± 8.3
[6]; [9]
  net action potential response: 0 ± 2
[6]; [10]
  net action potential response: -3.33 ± 1.1
[6]; [11]
  net action potential response: 0 ± 3.6
[6]; [12]
  net action potential response: 3.33 ± 2.3
[6]; [13]
  net action potential response: -4
[6]; [14]
  net action potential response: 0

## CC1=CCC2CC1C2(C)C (stereo not drawn) [(-)-α-Pinene]
[1]
  net action potential response: 4 ± 3.5
[2]
  net action potential response: -0.5 ± 1.9
[3]
  net action potential response: 2.67 ± 3.1
[4]
  net action potential response: 2
[5]
  net action potential response: 5.33 ± 6.4
[6]; [8]
  net action potential response: -6 ± 4
[6]; [9]
  net action potential response: -1.33 ± 2.3
[6]; [10]
  net action potential response: 2 ± 2
[6]; [11]
  net action potential response: 0 ± 5.7
[6]; [12]
  net action potential response: -1.33 ± 4.2
[6]; [13]
  net action potential response: 2
[6]; [14]
  net action potential response: -5.33 ± 4.6
